# High-throughput results (PubChem)
# MIN6 prolif: inducers of MIN6 beta-cell proliferation, primary screen, ATP luminescence, uHTS | MIN6 cells proliferation, ATPlite luminescence, 48 h; cells starved in 0.2% serum; 100% = growth in 10% serum | proliferation, % at 10 µM | 0.29% of 330,000 active;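 active means compounds whose signal lies at least 3.5 SD above the mean of all wells on their plate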
# A3G deaminase: APOBEC3G DNA deaminase inhibitors, primary screen, biochemical, fluorescence, single-stranded DNA substrate, uHTS; recombinant A3G, ssDNA deamination FAM/TAMRA fluorescence; inhibition, % at 20 µM; 0.28% of 330,000 active;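 active means inhibition of at least 40% at 20 µM, with no more than 30% in the related APOBEC3A deaminase screen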
# Target sequence (Q9HC16 whole entry, looked up): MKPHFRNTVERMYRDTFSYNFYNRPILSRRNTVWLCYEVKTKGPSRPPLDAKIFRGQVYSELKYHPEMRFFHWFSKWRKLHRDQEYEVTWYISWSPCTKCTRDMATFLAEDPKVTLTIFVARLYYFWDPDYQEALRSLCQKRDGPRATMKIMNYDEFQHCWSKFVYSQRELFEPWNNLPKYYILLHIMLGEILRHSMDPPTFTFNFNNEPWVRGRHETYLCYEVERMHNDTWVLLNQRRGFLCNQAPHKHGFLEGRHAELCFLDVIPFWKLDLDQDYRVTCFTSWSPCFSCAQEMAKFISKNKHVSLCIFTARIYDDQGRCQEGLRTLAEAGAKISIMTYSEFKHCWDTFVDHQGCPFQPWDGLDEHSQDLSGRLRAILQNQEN
# Bfl-1 A1 inh: caspase 3/7 activation in MEF A1-2A-BIM cells, primary screen, A1 inhibitor project, cell-based, luminescence, HTS | Caspase-Glo 3/7 luminescence, 3 h; percent of clofoctol response, vehicle zero | caspase activation, % (test concentration not listed) | 0.066% of 330,000 active | AID 2462, 2010;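 active means over half of replicate activation scores above 10%, or exactly half above 10 with the replicate mean above 10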
# A3A deaminase: APOBEC3A ssDNA deaminase inhibitors, primary screen, selectivity assay for APOBEC3G inhibitor project, biochemical, FAM/TAMRA oligo cleavage fluorescence. inhibition, % at 20 µM. recombinant A3A, FAM/TAMRA ssDNA deamination fluorescence. AID 493011, 2011. DNA dC->dU-editing enzyme APOBEC-3A (Homo sapiens), P31941. 0.41% of 330,000 active;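 active means at least 40% inhibition at 20 µM here, with at most 30% in a related deaminase screen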
# A3G conf: APOBEC3G deaminase inhibitor retest, confirmation, biochemical, fluorescence, single-stranded DNA substrate, single concentration. shares compounds with A3G deaminase. recombinant A3G ssDNA deaminase, UDG/FAM-TAMRA fluorescence. inhibition, % at 20 µM. 72% of 890 active;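 active means inhibition reaching a set limit in any replicate at 20 µM, the limit being 80% of the first screen's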
# UDG ctr A3G: E. coli UDG inhibitors, confirmation, counter-screen for APOBEC3G inhibitor project, biochemical, single concentration, fluorescence, FAM/TAMRA oligo | 710 tested, under 10 active | inhibition, % at 20 µM | AID 504715, 2011 | shares compounds with A3G deaminase | UDG counterscreen;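 active means compounds giving 40% or more inhibition at 20 µM in any one of the three replicates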;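 further: inhibitors lower the FAM signal released by uracil excision and alkaline cleavage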
# Hits are given with their value; . = inactive; / = no result shown; + = active, no number. Hits are enriched below; roughly 1.1% of the tested compounds scored in any of these assays.
SMILES,MIN6 prolif,A3G deaminase,Bfl-1 A1 inh,A3A deaminase,A3G conf,UDG ctr A3G
CCC(C)c1ccccc1NC(=O)c1cccnc1 (stereo not drawn),.,.,.,.,/,/
COC(=O)[C@H](CCSC)NC(=O)c1cc2c(cn1)[nH]c1ccccc12,.,57.0,.,.,56.0,.
O=C(Nc1cc(S(=O)(=O)N2CCOCC2)ccc1N1CCCCC1)c1cc(-c2ccccn2)nc2ccccc12,.,53.1,.,.,57.6,.
Cc1cc(C)c2[nH]c(=S)cc(C)c2c1,.,73,.,.,+,.
Cc1ccccc1NC(=S)c1ccc2ccccc2n1,.,42,.,.,40,.
Cc1ccc(-c2n[nH]c(=S)n2/N=C/c2ccncc2)cc1,.,53.1,.,.,65.5,.
CCn1c(-c2ccc(F)cc2)n[nH]c1=S,.,.,.,.,/,/
COc1cccc(CN(CC(=O)NCC2CCCO2)C(=O)CNS(=O)(=O)c2ccccc2)c1 (stereo not drawn),.,.,.,.,/,/
Cn1c(=O)c(=O)n(C)c2cc(S(=O)(=O)CCC(=O)Nc3ccc(C(F)(F)F)cc3)ccc21,.,.,.,.,/,/
COc1cc(/C=N/n2c(-c3cc(C)[nH]n3)n[nH]c2=S)cc(OC)c1OC,.,47,.,.,76,.
CC(=O)Oc1ccc(C(=O)Nc2ccc(C3(C#N)CCCC3)cc2)cc1,.,.,.,.,/,/
Cc1ccccc1NC(=O)NCCCN1CCN(C2CCCCC2)CC1,.,.,.,.,/,/
Cc1ccc(NNC(=O)c2ccno2)cc1C,.,42.3,.,.,39.1,.
S=c1[nH]nc(-c2ccco2)n1-c1ccc(Br)cc1,.,42.0,.,.,69.0,.
Cc1ccccc1-n1sc2cc(F)ccc2c1=O,.,75,.,.,81,.
C=CC[N+]1(CC#CCOC(c2ccccc2)c2ccccc2)CCOCC1,.,.,.,.,/,/
O=C(NCC1CCCO1)c1cc(S(=O)(=O)Nc2ccc(Br)cc2)ccc1Cl (stereo not drawn),.,.,.,.,/,/
Nc1ccc2nc(-c3cccc(-c4nc5ccc(N)cc5[nH]4)n3)[nH]c2c1,.,44,.,.,29,.
O=[N+]([O-])c1ccccc1CSc1ccccn1,.,.,.,.,/,/
O=C(Nc1cccc(C(F)(F)F)c1)Nn1cnnc1,.,.,.,.,/,/
O=c1[nH]c(SCc2ccccc2[N+](=O)[O-])nc2nc[nH]c12,.,60.6,.,.,.,.
Cc1cccc(Nc2n[nH]c(=S)s2)c1C,.,.,.,.,/,/
c1ccc2c(c1)OCC(c1nnc3sc(-c4ccc5c(c4)OCO5)nn13)O2 (stereo not drawn),.,57,.,.,48,.
COc1ccc(-c2cc(=O)oc3c(C)c(OC(C)C(C)=O)ccc23)cc1 (stereo not drawn),.,.,.,.,/,/
COCCn1nnnc1C(c1cccs1)N1CCN(c2nc3ccccc3s2)CC1 (stereo not drawn),.,56.5,.,.,.,/
O=C(Nc1ccccc1)C1CCCN1S(=O)(=O)c1ccc(Br)cc1 (stereo not drawn),.,.,.,.,/,/
CCn1c(=O)c2c3c(sc2n2c(=S)[nH]nc12)CCC3,.,59,.,.,88,.
O=C(COc1ccccc1Cl)Nc1cccnc1,.,.,.,.,/,/
Nc1nnc(SC2CC(=O)N(c3ccccc3)C2=O)s1 (stereo not drawn),.,41.7,.,.,.,/
